Measured values as given in PubChem BioAssay AID1159580 (chemical genetic matrix, 2015).
In all, about 5,500 compounds went through this assay and about 2,000 (36%) were called active. Not shown: some 18% with an inconclusive outcome. The list shows a part of the results. Unmarked numbers belong to inactive results. Cut-off read from the data, not from the text of the source: active = normalized growth mostly below about 0.91 (no sharp cut-off); inconclusive = no clear call, values can overlap the other calls; inactive = mostly above about 0.92.

Assay: chemical genetic growth profiling, strain panel (AID 1159580);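 note: tested at 20 µM; growth read once vehicle control cultures reached saturation at 30 °C; 1 = growth at the plate median or of vehicle wells; lower values mean less growth of the strain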
Conditions: growth OD

Which results are given for COC(=O)Nc1nc2ccc(Sc3ccccc3)cc2[nH]1?
normalized growth (S. cerevisiae deletion strains, locus YJR075W, strain HOC1, active compounds read low): 0.982; normalized growth (S. cerevisiae deletion strains, locus YKL009W, strain mrt4, active compounds read low): 0.951; normalized growth (S. cerevisiae deletion strains, locus YKL068W, active compounds read low): 0.996; normalized growth (S. cerevisiae deletion strains, locus YKL085W, strain MDH1 (second series), active compounds read low): 0.959; normalized growth (S. cerevisiae deletion strains, locus YKL085W, strain MDH1, active compounds read low): 0.959; normalized growth (S. cerevisiae deletion strains, locus YKL160W, strain elf1, active compounds read low): 0.997; normalized growth (S. cerevisiae deletion strains, locus YKL190W, strain CNB1, active compounds read low): 0.996; normalized growth (S. cerevisiae deletion strains, locus YKR001C, strain vps1, active compounds read low): 0.978; normalized growth (S. cerevisiae deletion strains, locus YKR026C, strain gcn3, active compounds read low): 0.98; normalized growth (S. cerevisiae deletion strains, locus YKR091W, strain srl3, active compounds read low): 1.01; normalized growth (S. cerevisiae deletion strains, locus YLL001W, strain dnm1, active compounds read low): 1; normalized growth (S. cerevisiae deletion strains, locus YLL026W, active compounds read low): 0.992; normalized growth (S. cerevisiae deletion strains, locus YLL041C, strain sdh2, active compounds read low): 0.989; normalized growth (S. cerevisiae deletion strains, locus YLR027C, strain aat2, active compounds read low): 0.995; normalized growth (S. cerevisiae deletion strains, locus YLR039C, strain RIC1, active compounds read low): 0.95; normalized growth (S. cerevisiae deletion strains, locus YLR058C, strain SHM2, active compounds read low): 0.996; normalized growth (S. cerevisiae deletion strains, locus YLR102C, strain apc9, active compounds read low): 1; normalized growth (S. cerevisiae deletion strains, locus YLR113W, strain HOG1, active compounds read low): 0.957; normalized growth (S. cerevisiae deletion strains, locus YLR221C, strain rsa3, active compounds read low): 0.992; normalized growth (S. cerevisiae deletion strains, locus YLR258W, strain gsy2, active compounds read low): 0.99; normalized growth (S. cerevisiae deletion strains, locus YLR262C, strain YPT6 (second series), active compounds read low): 0.921; normalized growth (S. cerevisiae deletion strains, locus YLR262C, strain YPT6, active compounds read low): 0.965; normalized growth (S. cerevisiae deletion strains, locus YLR268W, strain sec22, active compounds read low): 1.01; normalized growth (S. cerevisiae deletion strains, locus YLR320W, strain mms22, active compounds read low): 0.998; normalized growth (S. cerevisiae deletion strains, locus YLR330W, strain CHS5, active compounds read low): 0.994; normalized growth (S. cerevisiae deletion strains, locus YLR342W, strain FKS1 (second series), active compounds read low): 0.93; normalized growth (S. cerevisiae deletion strains, locus YLR342W, strain FKS1, active compounds read low): 0.983; normalized growth (S. cerevisiae deletion strains, locus YLR357W, strain rsc2, active compounds read low): 0.951; normalized growth (S. cerevisiae deletion strains, locus YLR370C, strain arc18, active compounds read low): 1; normalized growth (S. cerevisiae deletion strains, locus YLR371W, strain rom2, active compounds read low): 1.01; normalized growth (S. cerevisiae deletion strains, locus YLR384C, strain iki3, active compounds read low): 0.996; normalized growth (S. cerevisiae deletion strains, locus YLR418C, strain cdc73, active compounds read low): 0.918; normalized growth (S. cerevisiae deletion strains, locus YML016C, strain PPZ1, active compounds read low): 0.989; normalized growth (S. cerevisiae deletion strains, locus YML032C, strain rad52, active compounds read low): 1; normalized growth (S. cerevisiae deletion strains, locus YML120C, strain ndi1, active compounds read low): 0.98; normalized growth (S. cerevisiae deletion strains, locus YML124C, strain tub3, active compounds read low): 0.181 (active); normalized growth (S. cerevisiae deletion strains, locus YMR058W, strain fet3, active compounds read low): 0.994; normalized growth (S. cerevisiae deletion strains, locus YMR078C, strain ctf18, active compounds read low): 1.01; normalized growth (S. cerevisiae deletion strains, locus YMR125W, strain sto1, active compounds read low): 0.984; normalized growth (S. cerevisiae deletion strains, locus YMR129W, active compounds read low): 1; normalized growth (S. cerevisiae deletion strains, locus YMR205C, strain PFK2, active compounds read low): 0.988; normalized growth (S. cerevisiae deletion strains, locus YMR223W, strain ubp8, active compounds read low): 0.968; normalized growth (S. cerevisiae deletion strains, locus YMR231W, strain pep5, active compounds read low): 0.984; normalized growth (S. cerevisiae deletion strains, locus YMR263W, strain SAP30, active compounds read low): 0.973; normalized growth (S. cerevisiae deletion strains, locus YMR307W, strain GAS1, active compounds read low): 0.974; normalized growth (S. cerevisiae deletion strains, locus YNL067W, strain RPL9B, active compounds read low): 0.996; normalized growth (S. cerevisiae deletion strains, locus YNL071W, strain lat1, active compounds read low): 0.988; normalized growth (S. cerevisiae deletion strains, locus YNL128W, strain TEP1, active compounds read low): 1.01; normalized growth (S. cerevisiae deletion strains, locus YNL153C, strain GIM3, active compounds read low): 0.0686 (active); normalized growth (S. cerevisiae deletion strains, locus YNL183C, strain NPR1, active compounds read low): 0.893; normalized growth (S. cerevisiae deletion strains, locus YNL209W, strain ssb2, active compounds read low): 1.01; normalized growth (S. cerevisiae deletion strains, locus YNL233W, strain BNI4, active compounds read low): 0.977; normalized growth (S. cerevisiae deletion strains, locus YNL248C, strain rpa49, active compounds read low): 0.999; normalized growth (S. cerevisiae deletion strains, locus YNL250W, strain rad50, active compounds read low): 1; normalized growth (S. cerevisiae deletion strains, locus YNL271C, strain bni1, active compounds read low): 1.01; normalized growth (S. cerevisiae deletion strains, locus YNL298W, strain CLA4, active compounds read low): 0.99; normalized growth (S. cerevisiae deletion strains, locus YNL307C, strain MCK1, active compounds read low): 0.993; normalized growth (S. cerevisiae deletion strains, locus YNL322C, strain KRE1 (second series), active compounds read low): 0.988; normalized growth (S. cerevisiae deletion strains, locus YNL322C, strain KRE1, active compounds read low): 1; normalized growth (S. cerevisiae deletion strains, locus YNR049C, strain mso1, active compounds read low): 0.997; normalized growth (S. cerevisiae deletion strains, locus YNR052C, strain pop2, active compounds read low): 1; normalized growth (S. cerevisiae deletion strains, locus YOL006C, strain TOP1, active compounds read low): 0.981; normalized growth (S. cerevisiae deletion strains, locus YOL012C, strain htz1): 0.49; normalized growth (S. cerevisiae deletion strains, locus YOL147C, strain pex11, active compounds read low): 0.996; normalized growth (S. cerevisiae deletion strains, locus YOR001W, strain rrp6, active compounds read low): 0.985; normalized growth (S. cerevisiae deletion strains, locus YOR061W, strain CKA2, active compounds read low): 0.994; normalized growth (S. cerevisiae deletion strains, locus YOR069W, strain VPS5, active compounds read low): 1; normalized growth (S. cerevisiae deletion strains, locus YOR070C, strain gyp1, active compounds read low): 0.99; normalized growth (S. cerevisiae deletion strains, locus YOR080W, strain dia2, active compounds read low): 0.993; normalized growth (S. cerevisiae deletion strains, locus YOR083W, strain WHI5, active compounds read low): 0.976; normalized growth (S. cerevisiae deletion strains, locus YOR106W, strain vam3, active compounds read low): 0.972; normalized growth (S. cerevisiae deletion strains, locus YOR136W, strain idh2, active compounds read low): 0.993; normalized growth (S. cerevisiae deletion strains, locus YOR144C, strain elg1, active compounds read low): 1; normalized growth (S. cerevisiae deletion strains, locus YOR184W, strain ser1, active compounds read low): 0.984; normalized growth (S. cerevisiae deletion strains, locus YOR231W, strain MKK1, active compounds read low): 0.973; normalized growth (S. cerevisiae deletion strains, locus YOR265W, strain rbl2, active compounds read low): 0.982; normalized growth (S. cerevisiae deletion strains, locus YOR270C, strain vph1, active compounds read low): 0.991; normalized growth (S. cerevisiae deletion strains, locus YOR290C, strain snf2, active compounds read low): 0.993; normalized growth (S. cerevisiae deletion strains, locus YOR316C, strain cot1, active compounds read low): 0.998; normalized growth (S. cerevisiae deletion strains, locus YPL051W, strain arl3, active compounds read low): 0.996; normalized growth (S. cerevisiae deletion strains, locus YPL055C, strain LGE1, active compounds read low): 0.953; normalized growth (S. cerevisiae deletion strains, locus YPL078C, strain atp4, active compounds read low): 0.994; normalized growth (S. cerevisiae deletion strains, locus YPL106C, strain sse1, active compounds read low): 1.08; normalized growth (S. cerevisiae deletion strains, locus YPL240C, strain hsp82, active compounds read low): 1; normalized growth (S. cerevisiae deletion strains, locus YPL241C, strain CIN2, active compounds read low): 0.0715 (active); normalized growth (S. cerevisiae deletion strains, locus YPL256C, strain CLN2, active compounds read low): 0.959; normalized growth (S. cerevisiae deletion strains, locus YPR119W, strain clb2, active compounds read low): 1; normalized growth (S. cerevisiae deletion strains, locus YPR141C, strain kar3, active compounds read low): 1.02; normalized growth (S. cerevisiae deletion strains, locus YPR163C, strain tif3, active compounds read low): 0.986; normalized growth (S. cerevisiae deletion strains, locus YPR167C, strain met16, active compounds read low): 1; normalized growth (S. cerevisiae deletion strains, strain wtn01, active compounds read low): 0.998; normalized growth (S. cerevisiae strains, strain wild type, active compounds read low): 0.997
